Assay results as given in PubChem BioAssay AID504832 (National Center for Advancing Translational Sciences (NCATS), 2011).
The campaign covered roughly 310,000 compounds. About 18,000 (5.8%) were called active. About 22% were inconclusive and are not listed. Calls come from the whole dose curve; as a rule, active = well fitted inhibition curve with a large enough effect; inconclusive = small, poorly fitted or top-dose-only effect, or another doubt; inactive = no such curve, though single readings can be large or run the other way. The sample as a whole holds a higher share of actives than the screen did.

Assay: Primary qHTS for delayed death inhibitors of the malarial parasite plastid, 48 hour incubation
Conditions: P. falciparum luciferase growth in erythrocytes; series mostly up to 28.7 µM; activity change, negative = inhibition: at the top concentration
Summary of the method: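 Firefly luciferase activity from engineered P. falciparum reports growth; inhibitors lower the luminescent signal. Cultures contained 2% hematocrit erythrocytes at 0.1% final parasitemia.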
% is set by controls: 0 for no effect and ±100 for the full control effect; potency is the fitted concentration of half-maximal effect.

Row | SMILES | activity change, negative = inhibition | Potency
1 | O=C(N/N=C/c1ccoc1)c1ccc(Cl)cc1Cl | 5.69% (inactive) | –
2 | COc1ccc2[nH]c(=O)c(C3c4cc(OC)c(OC)cc4CCN3C(=O)c3ccco3)cc2c1 (configuration not stated) | – | 13.1 µM (active)
3 | COc1ccc(C)cc1N(CC(=O)NC(C)c1ccccc1)S(C)(=O)=O (configuration not stated) | -4.34% (inactive) | –
4 | COc1cc(-c2cc(C(=O)OCC(=O)Nc3ccc4c(c3)OCO4)c3ccccc3n2)cc(OC)c1OC | 0.182% (inactive) | –
5 | CC(C)Oc1ccc(S(=O)(=O)N2CCOCC2)cc1NC(=O)C1CCCC1 | -22.1% (inactive) | –
6 | O=S(=O)(c1cccc(-c2nnc(SC(F)F)n2-c2ccccc2)c1)N1CCCCC1 | – | 11.7 µM (active)
7 | COC(=O)c1cc(S(=O)(=O)NCC2CCN(Cc3ccc(Cl)cc3)CC2)cn1C | -25.3% (inactive) | –
8 | CCOc1ccc(S(=O)(=O)N2CCCC(C(=O)N3CCC(C(N)=O)CC3)C2)cc1Cl (configuration not stated) | -29.6% (inactive) | –
9 | COc1ccc(N2CCN(C(=O)c3ccccc3NC(=O)C3=C(C)OCCS3)CC2)cc1 | -28.6% (inactive) | –
10 | COc1ccccc1/C=N/N1CCN(Cc2ccccc2Cl)CC1 | -0.519% (inactive) | –
11 | Cc1cccc(NS(=O)(=O)c2ccc(-c3cnc(C4CC4)o3)cc2)c1 | -2.4% (inactive) | –
12 | O=C(CN1CCC(NC(=O)C2CC2)CC1)Nc1ccccc1[N+](=O)[O-] | -7.39% (inactive) | –
13 | CSCCC(NC(=O)c1ccco1)C(=O)Nc1cc(C)ccn1 (configuration not stated) | 105% (inactive) | –
14 | COc1ccc(N2CCN(C(=O)c3ccc(N4CCCCS4(=O)=O)cc3)CC2)cc1 | -9.38% (inactive) | –
15 | CC(C)Oc1ccc(C(=O)NCC(=O)Nc2ccc3c(c2)CCC3)cc1 | 35% (inactive) | –
16 | CCN(Cc1ccccc1)S(=O)(=O)c1cc2c3c(c1)CCN3C(=O)CC2 | -3.66% (inactive) | –
17 | COC(=O)c1noc(C)c1-c1ccnn1C(=O)c1ccc(Cl)cc1 | 37.8% (inactive) | –
18 | COc1ccccc1OCC(=O)Nc1ccccc1C(=O)NC1CC1 | 7.53% (inactive) | –
19 | CCOc1ccc(C(C)NC(=O)CN2C(=O)NC3(CCCCC3)C2=O)cc1OCC (configuration not stated) | -11.8% (inactive) | –
20 | COc1cc2[nH]c(=O)n(CCC(=O)NC3CCN(Cc4ccccc4)CC3)c(=O)c2cc1OC | 21.7% (inactive) | –
21 | Cc1ccc(NC(=O)CSc2sc3c(O)cc(=O)[nH]c3c2C#N)cc1C | 15.9% (inactive) | –
22 | Cc1cc(C)c(C#N)c(SCc2ccccc2C(=O)O)n1 | 31.1% (inactive) | –
23 | CC(CCc1ccccc1)NCC(O)c1cccc([N+](=O)[O-])c1 (configuration not stated) | – | 0.233 µM (active)

Row | SMILES | activity change, negative = inhibition | Potency
24 | CS/C(=C\C(=O)c1ccco1)Nc1ccccc1Cl | – | 8.28 µM (active)
25 | CCN(CC)CCNC(=O)c1ccc(NC(=O)c2c(F)cccc2Cl)cc1 | -17.4% (inactive) | –
26 | O=C(CSc1nc2ccccc2[nH]1)N/N=C/C=C\c1ccccc1[N+](=O)[O-] | 7.14% (inactive) | –
27 | O=c1[nH]c(CSc2ccccc2)nc2c1oc1ccccc12 | – | 10.4 µM (active)
28 | Cc1ccc(C)c(N(CC(=O)NCc2ccco2)C(=O)CCC(=O)Nc2ccccn2)c1 | – | 14.7 µM (active)
29 | CN(C)c1ccc(N/C=C/C(=O)C(F)(F)F)cc1 | – | 9.28 µM (active)
30 | CC(=O)Oc1ccc(N(C(C)=O)S(=O)(=O)c2ccc3ccccc3c2)cc1Br | -12.8% (inactive) | –
31 | Cc1ccc(C)c(S(=O)(=O)Nc2cc(C)on2)c1 | 10.4% (inactive) | –
32 | CCOC(=O)CSc1nc2c(c(=O)n(Cc3ccccc3Cl)c(=O)n2C)n1C | -9.46% (inactive) | –
33 | CCC(=O)Nc1ccc2c(c1)nc(CCN1CCN(c3ccccn3)CC1)n2C | 6.45% (inactive) | –
34 | Cc1cc(N2C(=O)C(O)=C(C(=O)c3ccc(C)o3)C2c2ccc(OCc3ccccc3)cc2)no1 (configuration not stated) | 5.29% (inactive) | –
35 | CN(C)S(=O)(=O)c1ccc(N2CCCC2)c(C(=O)NCc2ccccc2)c1 | -7.21% (inactive) | –
36 | COC(=O)C[n+]1cccc2ccccc21 | -26.9% (inactive) | –
37 | O=C(CCN1C(=O)[C@@H]2Cc3ccccc3CN2C1=O)NCc1ccccc1 | 8.13% (inactive) | –
38 | CCN(CC(=O)NCCc1ccccc1)S(=O)(=O)c1ccccc1 | 1.84% (inactive) | –
39 | Cc1ccc(/C=N/NC(=O)C2=NNC(c3ccccc3)(c3ccccc3)C2)c(O)c1 | – | 4.15 µM (active)
40 | COc1ccc2c3c(c(=O)oc2c1)C1O[C@](CCCCN2C(=O)c4ccccc4C2=O)(Cc2c1ccc1ccccc21)O3 | 44.1% [at 5.75 µM] (inactive) | –
41 | Cc1ccc(COC(=O)CN2C(=O)NC3(CCCC3)C2=O)cc1 | -11.2% (inactive) | –
42 | O=C(NC(Cc1ccc(O)cc1)C(=O)O)/C(=C/c1ccccc1)NC(=O)c1ccccc1 (configuration not stated) | 78.7% (inactive) | –
43 | CC(CN1CCOCC1)OC(=O)c1ccc(C(C)(C)C)cc1 (configuration not stated) | -8.18% (inactive) | –
44 | CC(C)N(Cc1nnc(-c2ccccc2Br)o1)C(=O)c1cc(Cl)nc2ccccc12 | – | 9.28 µM (active)
45 | Cc1c(C)n2c(SCC(=O)NC3CCCC3)nnc2[nH]c1=O | -5.51% (inactive) | –
46 | Cc1ccc(O)c(NC(=S)NC(=O)COc2ccc(Br)cc2)c1 | 5.89% (inactive) | –

Row | SMILES | activity change, negative = inhibition | Potency
47 | COc1ccccc1N1CCN(/N=C/c2ccc(O)cc2O)CC1 | 109% (inactive) | –
48 | O=C(Nc1c2c(nn1-c1ccccc1)CS(=O)(=O)C2)C1CCCC1 | -1.05% (inactive) | –
49 | Cc1[nH]c2c(C(=O)N3CCCC(CCC(=O)NCc4ccccc4F)C3)cccc2c1C (configuration not stated) | – | 11.7 µM (active)
50 | Cc1nnc(SCc2ccc(C(=O)c3ccc(Cl)cc3)o2)n1-c1ccccc1 | – | 14.7 µM (active)
51 | COc1ccc(C)cc1NC(=O)CSc1nnc2ccc(-c3ccccn3)nn12 | -5.83% (inactive) | –
52 | O=C1C=C(c2ccnc3cc(Cl)ccc23)C[C@@H](c2ccc3c(c2)OCO3)C1 | – | 7.38 µM (active)
53 | Cc1cc(C)c2nc(N3CCC(C(=O)NCCN4CCOCC4)CC3)sc2c1 | 11.7% (inactive) | –
54 | CN(Cc1ccccc1)C(=O)c1cccc(C(=O)N(C)Cc2ccccc2)c1 | 4.36% (inactive) | –
55 | COc1ccc(CNC(=O)CN2C(=O)NC3(CCCc4sccc43)C2=O)cc1 (configuration not stated) | -0.331% (inactive) | –
56 | O=C(Nc1ccc(F)cc1)C(=O)c1cn(CC(=O)N2CCOCC2)c2ccccc12 | 30.2% (inactive) | –
57 | CC(CC(=O)Nc1ccc(F)cc1F)S(=O)(=O)c1ccc2c(c1)NC(=O)CO2 (configuration not stated) | 3.89% (inactive) | –
58 | CCn1c(=O)c2ccccc2n(CC(=O)N2CCCc3ccccc32)c1=O | -13.9% (inactive) | –
59 | O=[N+]([O-])c1ccc(NC(=S)N2CCN(c3ccccn3)CC2)cc1 | 7.82% (inactive) | –
60 | CN1CCc2c(sc3c2c(NCc2ccco2)nc2nnnn23)C1 | -0.28% (inactive) | –
61 | Cc1cc(=O)n2nc(N3CCCC(C(=O)NCc4ccc(Cl)cc4)C3)sc2n1 (configuration not stated) | -7.33% (inactive) | –
62 | O=C(CN1C(=O)NC2(CCCC2)C1=O)OCCOc1ccc(F)cc1 | 80.6% (inactive) | –
63 | O=C(CN(Cc1ccc(Br)cc1)S(=O)(=O)c1ccccc1)NCc1ccncc1 | -5.45% (inactive) | –
64 | Cc1ccc(Nc2nnc(SCc3ccccc3)s2)cc1 | -9.22% (inactive) | –
65 | CC(C)c1ccc(NC(=O)[C@@H](NC(=O)N2CC(=O)Nc3ccccc32)C(C)C)cc1 | -25.1% (inactive) | –
66 | O=C(N/N=C/c1ccc(O)c2ccccc12)c1cccnc1 | -3.94% (inactive) | –
67 | CN(Cc1ccccc1)C(=O)C(=O)c1cn(CC(=O)N2CCCC2)c2ccccc12 | -2.31% (inactive) | –
